High-throughput results as filed in PubChem BioAssay.
Most compounds without a hit are left out; they make up all but 6.7% or so of the library.
C diff growth – inhibitors of Clostridium difficile growth; 0.25% of 86,000 active; AID 1259249; growth activity, negative = inhibition, % at 16 µg/mL (by protocol); Clostridium difficile clinical isolate growth, OD600, 24 h; active compounds read low;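 active = mean growth activity at or below -80% and every replicate also at or below -80%; inconclusive = mean at or below -80% but some replicate above -80%; inactive = mean growth activity above -80%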;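 note: 0% = DMSO wells and -100% = levofloxacin 16 µg/mL wells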
Pf Dd2 growth – inhibitors of Plasmodium falciparum Dd2 growth; P. falciparum Dd2 growth, SYBR Green, 72 h; active compounds read low; activity change, % at 10 µM; 2.3% of 94,000 active; AID 1159554; in the data active = activity change below about -80%; inconclusive = no clear call, values can overlap the other calls
T cruzi growth-1 – blocks T. cruzi growth in NIH3T3 culture. T. cruzi beta-gal in NIH3T3, GalScreen luminescence, 90 h. inhibition, % at 8.34 µM. 5.9% of 77,000 active. AID 624255;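 active = mean inhibition above about 93%, with at least 55% of replicates each passing it, limit read from the data, passing the limit was not always enough; inconclusive = only one of those two conditions holds; inactive = neither condition holds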
T cruzi growth-2 – Trypanosoma cruzi proliferation inhibition; shares compounds with T cruzi growth-1; T. cruzi beta-gal in NIH3T3, GalScreen luminescence, 90 h; inhibition, % at 8.35 µM; 72% of 5,600 active; AID 651739;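 active = mean replicate inhibition above about 95% and at least 55% of replicates individually reaching it, limit read from the data; inconclusive = only one of the two criteria is met; inactive = neither criterion is met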
T cruzi growth-3 – Trypanosoma cruzi proliferation inhibition | 21% of 5,600 active | inhibition, % at 2.09 µM | shares compounds with T cruzi growth-1 | T. cruzi beta-gal in NIH3T3, GalScreen luminescence, 90 h;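 active = mean inhibition above about 95%, with at least 55% of replicates also reaching it, limit read from the data; inconclusive = meets just one of the two conditions; inactive = meets neither condition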;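 note: plate controls were neutral control median for no effect and positive control median for full effect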
3T3 cytotox – cytotoxicity in mouse NIH/3T3 fibroblasts. NIH/3T3 viability, CellTiter-Glo ATP luminescence, 90 h. cytotoxicity (signal decrease), % at 8.35 µM. 14% of 5,600 active. shares compounds with T cruzi growth-1;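 active = mean signal decrease across replicates above about 35% based on untreated-well scatter, with enough replicates individually passing, limit read from the data; inconclusive = no rule stated though some were filed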;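 note: 0% = median of neutral control wells and 100% = median of positive control wells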
3T3 cytotox 2 – NIH/3T3 (mouse) viability loss. NIH/3T3 viability, CellTiter-Glo ATP luminescence, 90 h. 56% of 5,600 active. shares compounds with T cruzi growth-1. inhibition, % at 24.9 µM. AID 651744;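 active = mean loss of cell viability signal at or above a set limit, and enough replicates individually reaching it; inconclusive = meets only the mean limit or only the replicate share; inactive = meets neither condition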;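 note: 0% = median of neutral control wells and 100% = median of positive control wells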
An asterisk follows results filed as active; ? = inconclusive; nt = no result shown.

SMILES	C diff growth	Pf Dd2 growth	T cruzi growth-1	T cruzi growth-2	T cruzi growth-3	3T3 cytotox	3T3 cytotox 2
CC(C)NC(=O)Nc1ccc2c(c1)C(=O)N([C@@H](C)CO)C[C@H](C)[C@@H](CN(C)Cc1ccc(C(F)(F)F)cc1)OCCCC[C@H](C)O2	3	nt	nt	nt	nt	nt	nt
C[C@@H]1CN([C@@H](C)CO)C(=O)c2cc(NS(=O)(=O)c3ccc(Cl)cc3)ccc2O[C@H]1CN(C)Cc1ccc(C(=O)Nc2ccccc2N)cc1	-1	-77	69	nt	nt	nt	nt
CO[C@H]1CN(C)C(=O)c2cc(NC(=O)c3nc4ccccc4s3)ccc2OC[C@H](C)N(Cc2ccncc2)C[C@@H]1C	-9	nt	100*	98*	67	13	42*
Cc1ccc(S(=O)(=O)N(C)C[C@H]2OCCCC[C@H](C)Oc3ccc(NC(=O)Nc4ccc5c(c4)OCO5)cc3C(=O)N([C@@H](C)CO)C[C@@H]2C)cc1	nt	-72	nt	nt	nt	nt	nt
C[C@@H]1CN([C@@H](C)CO)C(=O)c2cc(NC(=O)CCC(F)(F)F)ccc2O[C@H]1CN(C)C	0	18	nt	nt	nt	nt	nt
CCCC(=O)N1CCC2(CC1)CN(C(=O)c1ccc(F)cc1)[C@@H](CO)c1[nH]c3cc(OC)ccc3c12	11	-60	nt	nt	nt	nt	nt
C[C@@H]1CN([C@H](C)CO)C(=O)c2cccc(NC(=O)CCCCCC(=O)Nc3ccccc3N)c2O[C@@H]1CN(C)Cc1ccncc1	3	31	nt	nt	nt	nt	nt
COc1ccc(NC(=O)N2CCCCN3[C@H](C2)[C@H](c2ccc(C#CCC(C)C)cc2)[C@@H]3CO)cc1	3	-43	118*	92	61	14	100*
CN1C(=O)c2cc(NC(=O)c3ccc(F)c(F)c3)ccc2OC[C@H]2O[C@@H](CC(=O)N[C@@H]3CCN(Cc4ccccc4)C3)CC[C@H]21	4	nt	110*	116*	86	1	27*
C[C@H]1CN([C@@H](C)CO)C(=O)CCCn2cc(nn2)CO[C@@H]1CN(C)Cc1cccc(O)c1	nt	0	15	nt	nt	nt	nt
COc1ccc(NC(=O)Nc2ccc3c(c2)C(=O)N([C@@H](C)CO)C[C@H](C)[C@@H](CN(C)S(C)(=O)=O)O3)cc1	-3	50	-146	nt	nt	nt	nt
COc1ccccc1-c1ccc([C@@H]2[C@@H](C#N)N(C(=O)c3cccc(F)c3)[C@@H]2CO)cc1	10	-37	68	nt	nt	nt	nt
C/C=C/c1ccc2c(c1)O[C@H](CN(C)Cc1cncnc1)[C@H](C)CN([C@H](C)CO)S2(=O)=O	3	20	nt	nt	nt	nt	nt
CCCC#Cc1ccc([C@@H]2[C@H](CO)N3C(=O)CN(C(=O)c4ccc(F)cc4)C[C@@H]23)cc1	1	-1	nt	nt	nt	nt	nt
C[C@H]1CN([C@@H](C)CO)S(=O)(=O)c2ccc(C#CC3CCCCC3)cc2O[C@@H]1CN(C)Cc1cccnc1	nt	-63	81	nt	nt	nt	nt
CCS(=O)(=O)N[C@@H]1C=C[C@H](CC(=O)NCc2ccc(Cl)cc2)O[C@H]1CO	-5	18	7	nt	nt	nt	nt
COc1ccccc1NC(=O)N1CCCCN2[C@H](C1)[C@H](c1ccc(C#Cc3ccccc3)cc1)[C@@H]2CO	4	-25	114*	104*	80	27	30*
C[C@@H](NC(=O)[C@H]1[C@H](CO)[C@H]2Cn3c(cccc3=O)[C@@H]1N2C(=O)C1CC1)c1ccccc1	-3	5	103*	30	12	11	3
COc1ccc(NC(=O)Nc2ccc3c(c2)C(=O)N([C@@H](C)CO)C[C@@H](C)[C@@H](CN(C)C(=O)CCC(F)(F)F)OCCCC[C@@H](C)O3)cc1	-6	-25	36	nt	nt	nt	nt
O=C(c1cccc(F)c1)N1CCCCN2[C@H](CO)[C@@H](c3ccc(/C=C/c4ccccc4)cc3)[C@@H]2C1	-7	-4	109*	100*	19	17	10
O=C(C[C@@H]1C=C[C@@H](NC(=O)c2ccccc2)[C@@H](CO)O1)NCCc1ccncc1	0	12	-32	nt	nt	nt	nt
CCCNC(=O)N(C)C[C@@H]1Oc2ncc(C#Cc3ccccc3F)cc2C(=O)N([C@H](C)CO)C[C@H]1C	-3	-17	107*	97*	16	4	43*
C[C@@H]1CN([C@@H](C)CO)C(=O)Cc2cc(NC(=O)Cn3cnnn3)ccc2O[C@H]1CN(C)CC1CCCCC1	-2	-14	51	nt	nt	nt	nt
C[C@@H]1CN([C@H](C)CO)C(=O)c2cc(C#CCc3ccccc3)cnc2O[C@@H]1CN(C)C(=O)C1CCCCC1	0	-34	35	nt	nt	nt	nt
C[C@@H]1CN([C@@H](C)CO)C(=O)c2cc(NC(=O)C3CC3)ccc2O[C@@H]1CN(C)S(C)(=O)=O	1	5	14	nt	nt	nt	nt
SMILES	C diff growth	Pf Dd2 growth	T cruzi growth-1	T cruzi growth-2	T cruzi growth-3	3T3 cytotox	3T3 cytotox 2
COc1ccc(C#Cc2ccc3c(c2)[C@H]2[C@H](CCN2C(C)=O)[C@H](CO)N3)cc1	-14	-13	54	nt	nt	nt	nt
COc1ccc(S(=O)(=O)Nc2ccc3c(c2)C(=O)N([C@@H](C)CO)C[C@H](C)[C@@H](CN(C)C(=O)Cc2ccccc2)OCCCC[C@@H](C)O3)cc1	-2	-69	87	nt	nt	nt	nt
C[C@@H]1CN([C@H](C)CO)C(=O)c2cc(C#CCN(C)C)cnc2O[C@@H]1CN(C)C(=O)c1ccc(F)cc1	-6	16	-47	nt	nt	nt	nt
C[C@H](CO)N1C[C@H](C)[C@@H](CN(C)Cc2ccc(-c3ccccc3)cc2)Oc2c(NC(=O)C3CC3)cccc2C1=O	11	-69	91	nt	nt	nt	nt
C[C@H]1CCCCO[C@H](CN(C)S(=O)(=O)c2ccccc2)[C@@H](C)CN([C@@H](C)CO)C(=O)c2cc(NC(=O)Nc3ccc(F)cc3)ccc2O1	1	-71	106*	110*	62	11	1
C[C@@H]1CN([C@H](C)CO)S(=O)(=O)c2ccc(C3=CCCCC3)cc2O[C@@H]1CN(C)C(=O)c1ccc(F)cc1	0	-36	113*	107*	91	18	101*
CO[C@H](CN(C)S(=O)(=O)c1ccccc1)[C@@H](C)CN(Cc1ccccc1Cl)[C@H](C)CO	nt	-39	-12	nt	nt	nt	nt
COc1cccc(C#Cc2ccc([C@@H]3[C@@H](C#N)N(C(=O)C4CCC4)[C@@H]3CO)cc2)c1	15	-29	102*	109*	61	23	10
COc1ccc(S(=O)(=O)N2CCCCN3[C@H](CO)[C@H](c4ccc(C#CCC(C)C)cc4)[C@H]3C2)cc1	7	-72	55	nt	nt	nt	nt
C[C@@H]1CN([C@@H](C)CO)C(=O)Cc2cc(NC(=O)Nc3ccc(C(F)(F)F)cc3)ccc2O[C@H]1CN(C)CC1CC1	6	-78	-10	nt	nt	nt	nt
C[C@@H]1CCCCO[C@@H](CN(C)Cc2ccc(C(F)(F)F)cc2)[C@@H](C)CN([C@@H](C)CO)C(=O)c2cc(NC(=O)Nc3ccc(F)cc3)ccc2O1	nt	15	108*	98*	107*	-3	9
